From PubChem BioAssay
Active and inactive are the calls of the source.

Tests used:
[1] = system: Human papillomavirus type 1a protein E7 (residues 44-93); experiment: small molecules binding HPV E7 44-93 – biochemical, small-molecule microarray, residues 44-93, 635 nm fluorescence, primary screen (AID 1108); conditions: fluorescence 635 nm, higher = more signal;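 note: E7 fragment applied at 1 µg/mL in TBST for 1 h at 4 C; score combines spot fluorescence with its signal to noise ratio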
[2] = hepatitis C replication reporter changes, two-sided – Huh7 cells, luciferase reporter, HCV replication inhibitor project, primary screen (AID 1109); conditions: Huh7 HCV replicon luciferase reporter, 48 h; higher = more signal;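 note: huh7 hepatoma cells harbouring a luciferase neomycin HCV replicon reporter; luciferase luminescence as measure of HCV replicon replication; test concentration not given here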
[3] = target: Left-right determination factor 2 (Homo sapiens) (UniProt O00292); experiment: small molecules binding LEFTY2 protein – biochemical, small-molecule microarray, 635 nm fluorescence scan, primary screen (AID 1110); conditions: higher = more signal
[4] = target: Calmodulin-1 (Homo sapiens) (UniProt P0DP23); experiment: small molecules binding calmodulin-1 with EGTA – biochemical, small-molecule microarray, Cy5-labelled CALM1, profiling panel (AID 1111); conditions: Cy5-CALM1 binding fluorescence, higher = more signal;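 note: labelled calmodulin applied in Tris saline Tween buffer holding calcium plus EGTA and DTT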
[5] = target: Calmodulin-1 (Homo sapiens) (UniProt P0DP23); experiment: small molecules binding Ca-loaded calmodulin-1 – biochemical, small-molecule microarray, Cy5-labelled CALM1, plus calcium, artefact control for SMM control-protein annotation, profiling panel (AID 1112); conditions: Cy5-CALM1 binding fluorescence, higher = more signal;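 note: score merges spot fluorescence with signal to noise from triplicate slides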
[6] = probe aWnt5a binding to arrayed compounds – biochemical, biotinylated probe, 635/667 nm fluorescence, primary screen (AID 1113); conditions: small-molecule microarray, higher = more signal;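 note: score merges 667 nm fluorescence intensity with signal-to-noise per printed feature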
[7] = probe aShh binding to arrayed compounds – biochemical, biotinylated probe, 635/667 nm fluorescence, primary screen (AID 1114); conditions: small-molecule microarray, higher = more signal;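 note: probe is biotin-labelled aShh protein from a stem cell growth factor screen; measures binding of labelled protein to compounds printed on the slide; score merges feature fluorescence at 667 nm with signal-to-noise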
[8] = probe aNog binding to arrayed compounds – biochemical, biotinylated probe, 635/667 nm fluorescence, primary screen (AID 1115); conditions: small-molecule microarray, higher = more signal;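 note: probe is biotinylated aNog protein used at 0.15 µg/mL for 1 h at 4 C; z-score combines 667 nm fluorescence of each spot with its signal to noise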
[9] = target: Torsin-1A-interacting protein 1 (Homo sapiens) (UniProt Q5JTV8); experiment: compound microarray binding of lysate hLAP1 – cell lysate, small-molecule microarray, COS7 lysate, 635/667 nm fluorescence, primary screen (AID 1116); conditions: 635 nm fluorescence, higher = more signal
[10] = target: Alpha-bungarotoxin (Bungarus multicinctus) (UniProt P60615); experiment: compounds binding labelled alpha-BTX control protein – biochemical, small-molecule microarray, Alexa647 label, 635/667 nm fluorescence, artefact control for SMM control protein annotation, profiling panel (AID 1117); conditions: alpha-BTX-A647 binding fluorescence, higher = more signal
Albumin (Bos taurus) = Albumin (Bos taurus) (UniProt P02769); experiment: compounds binding labelled BSA control protein – biochemical, small-molecule microarray, Alexa647 label, 635/667 nm fluorescence, artefact control for SMM control protein annotation, profiling panel (AID 1118); conditions: BSA-A647 binding, fluorescence 635 nm, higher = more signal;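 note: score merges 667 nm emission intensity and signal-to-noise per printed compound spot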
[11] = probe aXIP binding to arrayed compounds – biochemical, NeuroSMM set, 635/667 nm fluorescence, primary screen (AID 1119); conditions: small-molecule microarray, higher = more signal, called active from +8 up or from −8 down;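 note: probe is the protein aXip251-270 applied at 1 µg/mL to compound-printed slides; binding of probe to printed compounds measured as 667 nm fluorescence plus signal to noise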
[12] = probe aNOTCH3 binding on compound microarray – biochemical, small-molecule microarray, 635/667 nm fluorescence, primary screen (AID 1120); conditions: higher = more signal;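 note: probe is a biotin-tagged antibody raised against NOTCH3 rather than NOTCH3 protein; score merges spot fluorescence near 667 nm with spot signal to noise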
[13] = probe aNOTCH2 binding on compound microarray – biochemical, small-molecule microarray, 635/667 nm fluorescence, primary screen (AID 1121); conditions: higher = more signal;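 note: score merges feature fluorescence read at 667 nm with its signal to noise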
[14] = target: Carbonic anhydrase 2 (Homo sapiens) (UniProt P00918); experiment: compounds binding carbonic anhydrase 2 – biochemical, small-molecule microarray, Alexa647-labelled CAII, profiling panel (AID 1122); conditions: CAII-A647 binding fluorescence, higher = more signal
[15] = COS7 lysate on small-molecule microarray, probe aHis, 635 nm (AID 1123); conditions: COS7 cell lysate, fluorescence, higher = more signal;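 note: z-score combines 667nm fluorescence intensity with signal-to-noise per printed compound spot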
[16] = probe aLAP1 signal on lysate-treated microarray – cell lysate, small-molecule microarray, COS7 lysate, primary screen (AID 1124); conditions: probe aLAP1, fluorescence, higher = more signal;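 note: lysate comes from COS7 cells expressing LAP1 and is applied at 0.3 µg/mL; score merges spot fluorescence near 667 nm with signal-to-noise over triplicate slides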
Sam68 (KHDRBS1) = experiment: compounds binding KHDRBS1 protein – biochemical, small-molecule microarray, 635 nm fluorescence, primary screen (AID 1125); conditions: higher = more signal;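 note: score merges 667 nm channel intensity with signal to noise over triplicate slides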
[17] = system: Chordin-like protein 2 (CHRDL2); experiment: compounds binding chordin-like 2 – biochemical, small-molecule microarray, 635 nm fluorescence, primary screen (AID 1126); conditions: fluorescence 635 nm, higher = more signal;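 note: printed compound slides probed with Chrdl2 protein at 4 µg/mL for 1 h at 4 C; score merges 667 nm emission intensity with signal to noise over three replicate slides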
[18] = target: Concanavalin-A (Canavalia ensiformis) (UniProt P02866); experiment: compounds binding concanavalin A lectin – biochemical, small-molecule microarray, Alexa647 label, 635 nm, artefact control for SMM control protein annotation, primary screen (AID 1127); conditions: ConA-A647 binding fluorescence, higher = more signal;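 note: z combines 667 nm emission intensity with signal-to-noise across three replicate slides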
Chain of Concanavalin-A (Canavalia ensiformis) (P02866 whole entry, looked up): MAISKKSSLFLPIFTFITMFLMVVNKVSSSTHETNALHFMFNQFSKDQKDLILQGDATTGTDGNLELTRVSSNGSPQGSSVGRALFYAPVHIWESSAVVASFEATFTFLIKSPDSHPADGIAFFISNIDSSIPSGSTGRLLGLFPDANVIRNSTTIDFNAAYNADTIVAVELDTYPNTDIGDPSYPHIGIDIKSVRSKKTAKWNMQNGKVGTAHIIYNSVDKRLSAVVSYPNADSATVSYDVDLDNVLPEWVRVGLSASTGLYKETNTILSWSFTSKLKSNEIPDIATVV

Chain of Left-right determination factor 2 (Homo sapiens) (O00292 whole entry, looked up): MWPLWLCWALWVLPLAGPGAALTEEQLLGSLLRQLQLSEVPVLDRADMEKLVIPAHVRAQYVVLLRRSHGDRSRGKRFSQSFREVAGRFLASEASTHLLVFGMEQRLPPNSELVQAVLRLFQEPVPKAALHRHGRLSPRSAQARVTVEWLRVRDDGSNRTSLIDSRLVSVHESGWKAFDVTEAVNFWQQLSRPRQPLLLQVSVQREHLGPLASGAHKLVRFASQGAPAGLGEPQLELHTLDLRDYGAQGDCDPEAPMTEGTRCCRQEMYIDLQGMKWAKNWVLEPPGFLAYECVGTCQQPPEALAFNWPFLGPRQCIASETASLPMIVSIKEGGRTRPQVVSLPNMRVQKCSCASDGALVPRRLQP
Chain of Albumin (Bos taurus) (P02769 whole entry, looked up): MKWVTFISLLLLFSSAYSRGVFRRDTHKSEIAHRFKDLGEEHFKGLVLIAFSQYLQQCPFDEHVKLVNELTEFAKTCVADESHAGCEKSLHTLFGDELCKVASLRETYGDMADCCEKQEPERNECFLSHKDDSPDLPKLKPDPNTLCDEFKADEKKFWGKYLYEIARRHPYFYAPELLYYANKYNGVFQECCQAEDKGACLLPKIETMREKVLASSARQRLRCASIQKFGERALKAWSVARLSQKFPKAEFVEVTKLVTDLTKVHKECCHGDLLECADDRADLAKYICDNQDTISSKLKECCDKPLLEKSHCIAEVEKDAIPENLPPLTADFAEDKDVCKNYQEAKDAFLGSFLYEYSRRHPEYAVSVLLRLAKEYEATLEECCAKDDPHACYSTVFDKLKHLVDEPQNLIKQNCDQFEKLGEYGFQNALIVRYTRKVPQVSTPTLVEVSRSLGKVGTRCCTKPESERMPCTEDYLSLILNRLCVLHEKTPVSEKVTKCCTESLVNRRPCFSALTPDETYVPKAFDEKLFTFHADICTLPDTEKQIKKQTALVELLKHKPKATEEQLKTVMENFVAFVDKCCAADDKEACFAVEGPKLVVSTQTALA
Chain of Torsin-1A-interacting protein 1 (Homo sapiens) (Q5JTV8 whole entry, looked up): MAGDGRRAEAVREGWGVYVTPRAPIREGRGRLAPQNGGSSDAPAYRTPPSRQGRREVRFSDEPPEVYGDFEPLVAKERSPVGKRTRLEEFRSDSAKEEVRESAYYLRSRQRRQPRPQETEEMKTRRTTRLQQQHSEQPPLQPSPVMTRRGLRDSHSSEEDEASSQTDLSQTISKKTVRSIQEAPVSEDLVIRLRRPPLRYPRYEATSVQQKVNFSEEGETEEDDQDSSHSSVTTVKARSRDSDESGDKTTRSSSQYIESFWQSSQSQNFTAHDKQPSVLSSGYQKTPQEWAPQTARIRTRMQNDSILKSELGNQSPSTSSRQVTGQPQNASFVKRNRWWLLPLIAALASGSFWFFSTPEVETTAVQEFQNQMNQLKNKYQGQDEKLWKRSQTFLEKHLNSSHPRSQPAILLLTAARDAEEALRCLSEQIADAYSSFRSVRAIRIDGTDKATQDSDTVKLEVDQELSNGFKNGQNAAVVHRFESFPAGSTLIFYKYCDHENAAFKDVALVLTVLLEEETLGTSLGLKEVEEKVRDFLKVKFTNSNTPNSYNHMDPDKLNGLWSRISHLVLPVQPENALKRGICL
Chain of Alpha-bungarotoxin (Bungarus multicinctus) (P60615 whole entry, looked up): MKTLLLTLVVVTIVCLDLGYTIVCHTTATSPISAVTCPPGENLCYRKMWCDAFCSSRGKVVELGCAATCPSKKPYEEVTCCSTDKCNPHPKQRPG

Row | SMILES | composite z-score [1] | z-score [2] | composite z-score [3] | composite z-score [4] | composite z-score [5] | composite z-score [6] | composite z-score [7] | composite z-score [8] | composite z-score [9] | composite z-score [10] | composite z-score (Albumin (Bos taurus)) | composite Z-score [11] | composite z-score [12] | composite z-score [13] | composite z-score [14] | composite z-score [15] | composite z-score [16] | composite z-score (Sam68 (KHDRBS1)) | composite z-score [17] | composite z-score [18]
1 | C#CCN(C/C=C/c1ccccc1)[C@H](CO[Si](C)(C)C(C)(C)C)c1ccccc1 | -0.115 | -2.36 | 0.301 | -0.488 | -1.03 | -0.0403 | -0.0553 | -0.565 | -0.221 | -0.482 | 0.491 | -0.12 (inactive) | -0.125 | -0.229 | -0.33 | -0.0873 | 0.0021 | 0.102 | -0.167 | -0.111
2 | C[N+](C)(C)CCCCCCNC(=O)[C@@H]1C[C@@H]2C(=O)N[C@@H](Cc3ccccc3)C(=O)N2[C@@H]1c1ccc(O)cc1 | 1.32 | 0.389 | 1.27 | -0.193 | -0.927 | -0.0236 | -0.156 | 0.0498 | 1.41 | 1.54 | 0.454 | 0.609 (inactive) | 0.325 | -0.126 | 0.524 | 0.955 | 0.385 | 1.29 | 1.39 | 1.12
3 | CCN(CC)c1ccc(N2CC=CC34O[C@@H]5C=CCOC(=O)[C@@H]5[C@H]3C(=O)N(CCCO)[C@@H]4C2=O)cc1 (stereo not given in full) | 0.295 | -0.427 | -0.934 | -1 | 0.319 | -0.124 | 0.258 | 0.223 | 0.0016 | -1.57 | -0.997 | 0.547 (inactive) | -0.0971 | -0.14 | 0.862 | 1.4 | -0.39 | 0.425 | -0.773 | -1.74
4 | C=C(/C(=C/C[C@H](OC(=O)c1ccncc1)c1ccccc1OCCO)c1cc(C(=O)OC)ccc1OC)C(C)C | 1.03 | -2.96 | 0.255 | -0.23 | -0.587 | 0.132 | 0.0639 | -0.194 | 0.0538 | 1.42 | 0.407 | -0.104 (inactive) | -0.0288 | -0.102 | 0.453 | 0.537 | -0.0576 | 1.06 | 0.33 | 0.737
5 | COCC1=C([C@H](O)CCc2ccccc2)[C@H](CO)n2c(=O)n(-c3ccccc3)c(=O)n2C1 | -0.253 | -0.482 | 0.292 | -0.357 | -0.764 | -0.175 | -0.0553 | -0.0927 | -0.103 | -0.349 | -0.442 | 0.0423 (inactive) | -0.0014 | -0.212 | -0.447 | -0.303 | -0.469 | -0.73 | 0.319 | 0.134
6 | Cc1ccc(S[C@]2(C(=O)NCCN3CCOCC3)CC(=O)N(C3CCCCC3)[C@@H]2c2ccc(CO)cc2I)cc1 | 1.46 | -3.05 | 0.134 | 0.562 | 0.326 | 0.0214 | 0.23 | -0.0098 | 1.37 | 1.23 | 0.81 | 0.918 (inactive) | -0.101 | -0.155 | 0.405 | 2.89 | -0.006 | 1.27 | 0.138 | 1.11
7 | C=C(C(=O)CC[C@@H](OC(C)=O)c1cccc(OCCO)c1)C(C)C | 0.974 | -3.23 | -0.865 | -0.35 | -0.94 | -0.0276 | -0.223 | -0.0863 | 0.847 | 0.221 | 0.371 | 0.566 (inactive) | -0.0311 | -0.148 | 0.862 | 1.82 | 0.0326 | 0.813 | -0.298 | 0.691
8 | CN(C)CCCC[C@@H]1NC(=O)[C@H]2C[C@@H](C(=O)O)[C@@H](c3cccc(OCCO)c3)N2C1=O | -0.226 | 4.23 | 0.494 | -0.526 | 0.16 | 0.0495 | 0.0611 | 0.25 | 0.633 | 1.47 | -0.468 | 0.666 (inactive) | 0.601 | 0.124 | 0.816 | 0.699 | 0.0206 | 0.524 | 0.941 | 0.931
9 | CC(=O)NCCCC[C@@H]1NC(=O)[C@H]2C[C@@H](C(=O)NCCCCCC[N+](C)(C)C)[C@@H](c3ccc(O)cc3)N2C1=O | 1.4 | 1.38 | 0.62 | -0.183 | -0.906 | -0.107 | -0.153 | 0.762 | 0.611 | 0.472 | 0.596 | 0.285 (inactive) | -0.0057 | -0.0556 | 0.676 | 2.2 | 0.527 | 1.17 | 1.4 | 0.682
10 | [N-]=[N+]=NCc1ccccc1C[C@]1(C(=O)N2CCCCC2)N=C(c2ccc(OCCCO)cc2)O[C@H]1c1ccccc1 | 0.809 | -3.2 | -1.05 | 0.816 | 0.407 | 0.105 | 0.134 | 0.437 | 1.11 | -0.049 | -0.0604 | 0.397 (inactive) | 0.23 | -0.0323 | 0.564 | 1.22 | -0.0174 | 0.979 | -1.02 | 0.717
